# Data as given in PMC7862700, “An all-to-all approach to the identification of sequence-specific readers for epigenetic DNA modifications on cytosine”.
# Legend:
# Experiment in all cases: DAPPL (digital affinity profiling via proximity ligation, sequencing); 10 mM Tris-HCl pH 7.5, 50 mM NaCl, 1 mM DTT, 4% glycerol, room temperature, 30 min; GST-TFs on glutathione beads, 16-mer random dsDNA library, 0.1% formaldehyde crosslink after washing; high values mean tight binding
# FLI1 = target: T1, FLI1 (Homo sapiens, UniProt Q01543 1-452); conditions: protein: recombinant; tags: N-terminal GST; dsDNA, one strand shown
# T1 sequence: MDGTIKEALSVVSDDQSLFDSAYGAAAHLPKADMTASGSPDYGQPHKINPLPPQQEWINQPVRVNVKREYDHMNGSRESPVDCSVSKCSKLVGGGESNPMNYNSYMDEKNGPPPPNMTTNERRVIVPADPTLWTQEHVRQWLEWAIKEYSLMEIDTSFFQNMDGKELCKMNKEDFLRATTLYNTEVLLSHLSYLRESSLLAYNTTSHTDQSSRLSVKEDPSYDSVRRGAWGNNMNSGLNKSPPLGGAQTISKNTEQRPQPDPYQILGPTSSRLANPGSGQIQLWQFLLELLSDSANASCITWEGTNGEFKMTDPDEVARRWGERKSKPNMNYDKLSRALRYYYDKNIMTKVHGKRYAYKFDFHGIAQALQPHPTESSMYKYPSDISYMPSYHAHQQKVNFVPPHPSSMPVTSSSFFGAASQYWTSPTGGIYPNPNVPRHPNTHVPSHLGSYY
# Summary of the method: (§1)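 Beads coated with glutathione captured GST-fused human transcription factors that had been expressed in yeast, and the factors were then given DNA barcodes and pooled with a tag-only sample. The pools were incubated with 200 nmole of a random double-stranded 16-mer DNA library in Tris/NaCl/DTT/glycerol buffer for 30 min at room temperature, washed, crosslinked with 0.1% formaldehyde and proximity-ligated with BsaI/T4 ligase at 37 °C for 1 h. PCR amplification and Illumina NextSeq500 sequencing came last. Binding signal is each hexamer's read frequency for a factor divided by its frequency for the tag-only sample.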
# ELK1 = target: T2, ELK1 (Homo sapiens, UniProt P19419 1-428); conditions: protein: recombinant; tags: N-terminal GST; dsDNA, one strand shown
# T2 sequence: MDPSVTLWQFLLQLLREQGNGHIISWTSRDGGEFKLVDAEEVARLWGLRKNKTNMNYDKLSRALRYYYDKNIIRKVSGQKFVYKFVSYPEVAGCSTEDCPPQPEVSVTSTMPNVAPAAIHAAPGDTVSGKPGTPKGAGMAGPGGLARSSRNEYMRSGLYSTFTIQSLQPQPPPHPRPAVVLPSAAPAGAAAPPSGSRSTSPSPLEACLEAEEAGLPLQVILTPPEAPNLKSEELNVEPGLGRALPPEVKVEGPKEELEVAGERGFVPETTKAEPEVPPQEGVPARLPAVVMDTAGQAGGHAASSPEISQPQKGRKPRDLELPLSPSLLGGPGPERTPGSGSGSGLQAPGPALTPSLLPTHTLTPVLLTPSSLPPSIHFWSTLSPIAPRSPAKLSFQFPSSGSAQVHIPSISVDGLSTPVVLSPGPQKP
# Summary of the method: as §1
# GABPA = target: T3, GABPA (Homo sapiens, UniProt Q06546 1-454); conditions: protein: recombinant; tags: N-terminal GST; dsDNA, one strand shown
# T3 sequence: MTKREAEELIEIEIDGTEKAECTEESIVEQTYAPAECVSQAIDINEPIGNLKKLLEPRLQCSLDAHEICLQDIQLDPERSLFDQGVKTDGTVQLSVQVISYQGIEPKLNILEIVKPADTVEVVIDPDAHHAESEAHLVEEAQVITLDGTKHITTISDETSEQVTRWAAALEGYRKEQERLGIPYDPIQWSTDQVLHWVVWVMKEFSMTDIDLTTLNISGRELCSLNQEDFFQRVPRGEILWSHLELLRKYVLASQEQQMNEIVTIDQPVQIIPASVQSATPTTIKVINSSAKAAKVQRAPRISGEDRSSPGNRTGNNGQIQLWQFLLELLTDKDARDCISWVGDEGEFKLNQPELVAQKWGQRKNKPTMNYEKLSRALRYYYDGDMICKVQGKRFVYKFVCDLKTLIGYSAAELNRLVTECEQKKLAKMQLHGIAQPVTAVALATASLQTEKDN
# Summary of the method: as §1
# ERG = target: T4, ERG (Homo sapiens, UniProt P11308 1-479); conditions: protein: recombinant; tags: N-terminal GST; dsDNA, one strand shown
# T4 sequence: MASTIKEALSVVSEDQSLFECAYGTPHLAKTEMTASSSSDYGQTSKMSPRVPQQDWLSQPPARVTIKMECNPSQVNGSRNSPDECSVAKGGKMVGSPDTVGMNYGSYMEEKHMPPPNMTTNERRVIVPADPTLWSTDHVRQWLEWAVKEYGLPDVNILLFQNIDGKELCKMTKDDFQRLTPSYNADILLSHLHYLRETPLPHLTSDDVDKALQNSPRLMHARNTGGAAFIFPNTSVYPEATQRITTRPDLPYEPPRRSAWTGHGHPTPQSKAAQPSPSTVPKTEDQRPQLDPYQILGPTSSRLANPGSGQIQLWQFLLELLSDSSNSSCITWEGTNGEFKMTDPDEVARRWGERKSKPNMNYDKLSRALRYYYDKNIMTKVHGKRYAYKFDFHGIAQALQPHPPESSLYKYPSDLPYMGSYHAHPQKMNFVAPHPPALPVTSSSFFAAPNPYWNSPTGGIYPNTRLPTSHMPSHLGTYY
# Summary of the method: as §1
# ELF1 = ELF1 (Homo sapiens, UniProt P32519 1-619); conditions: protein: recombinant; tags: N-terminal GST; dsDNA, one strand shown
# Summary of the method: as §1
# EHF = target: T5, EHF (Homo sapiens, UniProt Q9NZC4 1-300); conditions: protein: recombinant; tags: N-terminal GST; dsDNA, one strand shown
# T5 sequence: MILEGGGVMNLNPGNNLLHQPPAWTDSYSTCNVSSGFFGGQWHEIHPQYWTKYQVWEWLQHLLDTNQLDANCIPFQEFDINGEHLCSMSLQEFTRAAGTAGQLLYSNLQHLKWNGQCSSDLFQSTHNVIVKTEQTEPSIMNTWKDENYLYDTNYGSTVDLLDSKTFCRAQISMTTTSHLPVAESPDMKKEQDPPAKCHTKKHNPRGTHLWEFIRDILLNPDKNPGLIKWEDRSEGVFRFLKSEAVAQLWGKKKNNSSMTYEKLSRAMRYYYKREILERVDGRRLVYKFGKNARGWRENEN
# Summary of the method: as §1
# SPI1 = SPI1 (Homo sapiens, UniProt P17947 1-270); conditions: protein: recombinant; tags: N-terminal GST; dsDNA, one strand shown
# Summary of the method: as §1
# SPIB = SPIB (Homo sapiens, UniProt Q01892 1-262); conditions: protein: recombinant; tags: N-terminal GST; dsDNA, one strand shown
# Summary of the method: as §1
# ELK3 = target: T6, ELK3 (Homo sapiens, UniProt P41970 1-407); conditions: protein: recombinant; tags: N-terminal GST; dsDNA, one strand shown
# T6 sequence: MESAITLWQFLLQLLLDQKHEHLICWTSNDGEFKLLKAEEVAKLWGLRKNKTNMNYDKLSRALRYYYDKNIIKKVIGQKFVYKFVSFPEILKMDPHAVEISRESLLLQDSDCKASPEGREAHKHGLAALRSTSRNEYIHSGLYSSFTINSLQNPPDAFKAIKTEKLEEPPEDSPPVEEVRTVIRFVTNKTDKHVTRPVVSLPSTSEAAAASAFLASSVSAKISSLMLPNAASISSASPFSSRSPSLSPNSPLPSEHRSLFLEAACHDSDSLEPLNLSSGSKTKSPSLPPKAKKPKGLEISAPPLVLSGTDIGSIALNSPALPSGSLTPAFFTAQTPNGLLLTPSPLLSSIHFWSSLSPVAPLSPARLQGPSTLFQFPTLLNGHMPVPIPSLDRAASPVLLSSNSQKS
# Summary of the method: as §1
# FEV = target: T7, FEV (Homo sapiens, UniProt Q99581 1-238); conditions: protein: recombinant; tags: N-terminal GST; dsDNA, one strand shown
# T7 sequence: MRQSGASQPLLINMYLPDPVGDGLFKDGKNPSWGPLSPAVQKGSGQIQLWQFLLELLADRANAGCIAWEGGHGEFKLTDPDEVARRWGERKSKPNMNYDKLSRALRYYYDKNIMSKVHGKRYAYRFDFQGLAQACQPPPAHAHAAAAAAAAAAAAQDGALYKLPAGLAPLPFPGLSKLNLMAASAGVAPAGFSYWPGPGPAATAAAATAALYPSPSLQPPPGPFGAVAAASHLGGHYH
# Summary of the method: as §1
# ETV5 = ETV5 (Homo sapiens, UniProt P41161 1-510); conditions: protein: recombinant; tags: N-terminal GST; dsDNA, one strand shown
# Summary of the method: as §1
# HSF1 = HSF1 (Homo sapiens, UniProt Q00613 1-529); conditions: protein: recombinant; tags: N-terminal GST; chain copies: 3; dsDNA, one strand shown
# Summary of the method: as §1
# SPIC = target: T8, SPIC (Homo sapiens, UniProt Q8N5J4 1-248); conditions: protein: recombinant; tags: N-terminal GST; dsDNA, one strand shown
# T8 sequence: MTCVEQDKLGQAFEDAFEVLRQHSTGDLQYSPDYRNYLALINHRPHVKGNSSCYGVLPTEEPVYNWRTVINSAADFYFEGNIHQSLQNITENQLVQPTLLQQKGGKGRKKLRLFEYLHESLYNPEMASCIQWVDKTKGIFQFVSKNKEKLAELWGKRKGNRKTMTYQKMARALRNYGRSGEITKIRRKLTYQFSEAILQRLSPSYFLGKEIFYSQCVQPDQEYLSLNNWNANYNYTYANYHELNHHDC
# Summary of the method: as §1
# ELF4 = ELF4 (Homo sapiens, UniProt Q99607 1-663); conditions: protein: recombinant; tags: N-terminal GST; dsDNA, one strand shown
# Summary of the method: as §1
# ELK4 = target: T9, ELK4 (Homo sapiens, UniProt P28324-2 1-405); conditions: protein: recombinant; tags: N-terminal GST; dsDNA, one strand shown
# T9 sequence: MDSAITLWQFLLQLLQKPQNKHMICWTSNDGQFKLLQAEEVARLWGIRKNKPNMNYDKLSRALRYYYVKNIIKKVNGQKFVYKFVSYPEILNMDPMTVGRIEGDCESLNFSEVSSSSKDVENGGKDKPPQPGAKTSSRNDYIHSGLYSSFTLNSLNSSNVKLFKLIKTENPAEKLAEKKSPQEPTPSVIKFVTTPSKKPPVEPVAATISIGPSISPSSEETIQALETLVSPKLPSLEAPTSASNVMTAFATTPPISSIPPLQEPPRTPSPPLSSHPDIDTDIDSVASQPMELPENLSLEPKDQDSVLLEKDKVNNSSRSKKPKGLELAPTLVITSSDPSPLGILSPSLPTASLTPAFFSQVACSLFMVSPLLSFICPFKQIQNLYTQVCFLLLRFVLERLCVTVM
# Summary of the method: as §1
# ETV2 = target: T10, ETV2 (Homo sapiens, UniProt O00321 1-342); conditions: protein: recombinant; tags: N-terminal GST; dsDNA, one strand shown
# T10 sequence: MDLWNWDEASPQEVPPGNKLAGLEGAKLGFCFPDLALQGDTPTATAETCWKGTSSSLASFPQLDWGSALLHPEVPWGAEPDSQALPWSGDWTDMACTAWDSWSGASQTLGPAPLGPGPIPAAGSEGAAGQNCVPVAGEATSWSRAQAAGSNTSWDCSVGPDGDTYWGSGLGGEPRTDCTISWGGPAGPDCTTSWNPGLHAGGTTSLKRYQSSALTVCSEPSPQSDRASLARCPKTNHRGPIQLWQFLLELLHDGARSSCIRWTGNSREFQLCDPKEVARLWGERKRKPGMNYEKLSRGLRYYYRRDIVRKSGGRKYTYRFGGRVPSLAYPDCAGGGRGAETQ
# Summary of the method: as §1
# ELF3 = target: T11, ELF3 (Homo sapiens, UniProt P78545 1-371); conditions: protein: recombinant; tags: N-terminal GST; dsDNA, one strand shown
# T11 sequence: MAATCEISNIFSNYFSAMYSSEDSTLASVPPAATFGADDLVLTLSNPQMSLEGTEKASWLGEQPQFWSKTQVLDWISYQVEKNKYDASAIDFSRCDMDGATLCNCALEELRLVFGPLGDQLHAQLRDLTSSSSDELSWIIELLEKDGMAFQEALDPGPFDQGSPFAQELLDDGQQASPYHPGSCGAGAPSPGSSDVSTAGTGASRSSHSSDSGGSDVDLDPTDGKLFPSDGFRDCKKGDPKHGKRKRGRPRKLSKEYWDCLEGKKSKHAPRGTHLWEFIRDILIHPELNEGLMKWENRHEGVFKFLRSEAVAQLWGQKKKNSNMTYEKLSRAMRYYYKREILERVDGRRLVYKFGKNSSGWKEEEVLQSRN
# Summary of the method: as §1
# CRX = CRX (Homo sapiens, UniProt O43186 1-299); conditions: protein: recombinant; tags: N-terminal GST; dsDNA, one strand shown
# Summary of the method: as §1
# ETV1 = ETV1 (Homo sapiens, UniProt P50549 1-477); conditions: protein: recombinant; tags: N-terminal GST; dsDNA, one strand shown
# Summary of the method: as §1
# HSF1, sequence (Q00613 whole entry): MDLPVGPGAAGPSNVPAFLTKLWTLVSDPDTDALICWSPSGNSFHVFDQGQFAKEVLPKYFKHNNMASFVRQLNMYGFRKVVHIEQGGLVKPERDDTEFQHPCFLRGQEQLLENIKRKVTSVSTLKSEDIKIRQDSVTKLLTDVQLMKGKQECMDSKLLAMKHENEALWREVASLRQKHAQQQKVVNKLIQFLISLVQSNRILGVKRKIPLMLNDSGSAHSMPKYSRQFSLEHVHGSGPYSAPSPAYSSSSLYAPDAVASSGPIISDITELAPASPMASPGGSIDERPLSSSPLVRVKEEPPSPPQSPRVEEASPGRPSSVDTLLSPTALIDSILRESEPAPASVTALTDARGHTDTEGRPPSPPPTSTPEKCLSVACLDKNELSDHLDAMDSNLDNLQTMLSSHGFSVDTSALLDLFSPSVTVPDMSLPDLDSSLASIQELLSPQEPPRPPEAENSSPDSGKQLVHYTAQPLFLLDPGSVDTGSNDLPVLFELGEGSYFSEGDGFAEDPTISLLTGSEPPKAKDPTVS
# ELF1, sequence (P32519 whole entry): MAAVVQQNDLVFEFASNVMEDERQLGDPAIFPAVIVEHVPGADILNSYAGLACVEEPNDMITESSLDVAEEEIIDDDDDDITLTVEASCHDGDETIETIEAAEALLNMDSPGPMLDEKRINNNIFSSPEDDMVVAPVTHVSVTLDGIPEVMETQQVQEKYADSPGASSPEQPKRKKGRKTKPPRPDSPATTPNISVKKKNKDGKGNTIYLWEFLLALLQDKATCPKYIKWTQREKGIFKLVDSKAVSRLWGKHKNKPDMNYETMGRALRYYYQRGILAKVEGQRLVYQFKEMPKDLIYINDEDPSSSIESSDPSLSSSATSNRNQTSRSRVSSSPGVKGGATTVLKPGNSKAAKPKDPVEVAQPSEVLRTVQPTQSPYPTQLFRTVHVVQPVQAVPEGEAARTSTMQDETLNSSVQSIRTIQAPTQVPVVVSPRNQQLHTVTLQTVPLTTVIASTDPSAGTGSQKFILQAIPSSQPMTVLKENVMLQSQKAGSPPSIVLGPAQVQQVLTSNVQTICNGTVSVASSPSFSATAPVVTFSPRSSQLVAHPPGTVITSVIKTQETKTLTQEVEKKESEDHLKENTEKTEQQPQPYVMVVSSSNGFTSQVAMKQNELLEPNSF
# CRX, sequence (O43186 whole entry): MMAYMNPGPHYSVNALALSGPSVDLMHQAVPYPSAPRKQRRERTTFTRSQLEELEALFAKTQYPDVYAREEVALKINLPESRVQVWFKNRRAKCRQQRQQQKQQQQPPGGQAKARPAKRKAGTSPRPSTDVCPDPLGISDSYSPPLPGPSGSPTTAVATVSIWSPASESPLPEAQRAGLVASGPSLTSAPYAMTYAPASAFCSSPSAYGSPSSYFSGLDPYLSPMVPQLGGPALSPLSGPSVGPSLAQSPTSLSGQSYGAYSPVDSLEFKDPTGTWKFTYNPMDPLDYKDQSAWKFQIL
# ELF4, sequence (Q99607 whole entry): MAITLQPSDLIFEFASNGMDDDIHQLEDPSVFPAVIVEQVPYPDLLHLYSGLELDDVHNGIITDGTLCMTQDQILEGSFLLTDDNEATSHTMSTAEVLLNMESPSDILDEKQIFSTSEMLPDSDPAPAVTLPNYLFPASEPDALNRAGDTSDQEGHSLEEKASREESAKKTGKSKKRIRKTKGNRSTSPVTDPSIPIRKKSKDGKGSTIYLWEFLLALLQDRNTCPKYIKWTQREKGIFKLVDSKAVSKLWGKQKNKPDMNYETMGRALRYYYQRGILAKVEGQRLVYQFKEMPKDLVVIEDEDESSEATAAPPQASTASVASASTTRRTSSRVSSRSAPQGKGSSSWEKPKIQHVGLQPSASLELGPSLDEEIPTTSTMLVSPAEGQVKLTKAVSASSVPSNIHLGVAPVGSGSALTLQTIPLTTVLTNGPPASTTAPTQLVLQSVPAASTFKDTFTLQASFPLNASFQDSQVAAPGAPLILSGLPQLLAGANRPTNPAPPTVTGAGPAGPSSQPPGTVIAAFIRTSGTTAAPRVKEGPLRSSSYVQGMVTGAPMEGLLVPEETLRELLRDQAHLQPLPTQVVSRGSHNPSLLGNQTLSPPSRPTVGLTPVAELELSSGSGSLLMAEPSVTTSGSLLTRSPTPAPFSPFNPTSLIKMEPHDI
# ETV1, sequence (P50549 whole entry): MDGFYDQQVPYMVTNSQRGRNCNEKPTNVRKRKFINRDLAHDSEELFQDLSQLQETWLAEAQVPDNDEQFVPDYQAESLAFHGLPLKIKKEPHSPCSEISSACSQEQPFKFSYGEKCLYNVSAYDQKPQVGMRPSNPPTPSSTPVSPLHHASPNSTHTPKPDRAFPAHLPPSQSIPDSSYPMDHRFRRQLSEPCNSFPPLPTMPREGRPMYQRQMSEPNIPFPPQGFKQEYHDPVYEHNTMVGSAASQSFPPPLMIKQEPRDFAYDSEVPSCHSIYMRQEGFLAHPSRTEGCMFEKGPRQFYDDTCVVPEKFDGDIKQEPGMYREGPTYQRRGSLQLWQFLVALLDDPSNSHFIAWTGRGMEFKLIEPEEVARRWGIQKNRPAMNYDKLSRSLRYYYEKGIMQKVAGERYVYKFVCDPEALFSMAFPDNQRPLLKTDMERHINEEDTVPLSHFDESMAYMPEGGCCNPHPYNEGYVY
# SPIB, sequence (Q01892 whole entry): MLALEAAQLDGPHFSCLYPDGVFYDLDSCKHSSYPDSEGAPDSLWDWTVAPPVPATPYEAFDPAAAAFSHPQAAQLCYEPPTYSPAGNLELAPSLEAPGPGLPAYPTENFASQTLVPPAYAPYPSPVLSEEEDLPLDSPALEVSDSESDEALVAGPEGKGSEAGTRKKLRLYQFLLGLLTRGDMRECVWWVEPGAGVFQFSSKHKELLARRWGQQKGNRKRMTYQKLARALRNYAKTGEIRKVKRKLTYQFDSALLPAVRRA
# ETV5, sequence (P41161 whole entry): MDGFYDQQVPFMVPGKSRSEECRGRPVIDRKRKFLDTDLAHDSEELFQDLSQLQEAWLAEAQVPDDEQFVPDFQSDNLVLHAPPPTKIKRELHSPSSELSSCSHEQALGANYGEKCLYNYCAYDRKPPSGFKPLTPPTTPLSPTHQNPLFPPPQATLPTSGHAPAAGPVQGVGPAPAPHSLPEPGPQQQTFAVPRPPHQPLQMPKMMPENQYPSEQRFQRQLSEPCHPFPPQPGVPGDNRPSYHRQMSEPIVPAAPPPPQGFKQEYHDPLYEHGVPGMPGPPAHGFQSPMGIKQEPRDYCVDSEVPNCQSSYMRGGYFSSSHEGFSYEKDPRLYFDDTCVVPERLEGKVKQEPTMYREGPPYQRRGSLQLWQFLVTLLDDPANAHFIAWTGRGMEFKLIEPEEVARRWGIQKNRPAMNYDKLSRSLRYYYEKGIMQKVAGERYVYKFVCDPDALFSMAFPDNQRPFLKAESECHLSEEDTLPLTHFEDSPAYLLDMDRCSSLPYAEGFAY
sequence,measurement,setting,value
CCTTGC,binding signal,FLI1,"1.31 fold enrichment (6-mer frequency, TF over GST control)"
same,binding signal,ELK1,"1.28 fold enrichment (6-mer frequency, TF over GST control)"
same,binding signal,GABPA,"1.33 fold enrichment (6-mer frequency, TF over GST control)"
same,binding signal,ERG,"1.2 fold enrichment (6-mer frequency, TF over GST control)"
same,binding signal,ELF1,"1.45 fold enrichment (6-mer frequency, TF over GST control)"
same,binding signal,EHF,"1.28 fold enrichment (6-mer frequency, TF over GST control)"
same,binding signal,SPI1,"1.27 fold enrichment (6-mer frequency, TF over GST control)"
same,binding signal,SPIB,"1.24 fold enrichment (6-mer frequency, TF over GST control)"
same,binding signal,ELK3,"1.16 fold enrichment (6-mer frequency, TF over GST control)"
same,binding signal,FEV,"1.27 fold enrichment (6-mer frequency, TF over GST control)"
same,binding signal,ETV5,"1.17 fold enrichment (6-mer frequency, TF over GST control)"
same,binding signal,HSF1,"1.04 fold enrichment (6-mer frequency, TF over GST control)"
same,binding signal,SPIC,"1.45 fold enrichment (6-mer frequency, TF over GST control)"
same,binding signal,ELF4,"1.27 fold enrichment (6-mer frequency, TF over GST control)"
same,binding signal,ELK4,"1.2 fold enrichment (6-mer frequency, TF over GST control)"
same,binding signal,ETV2,"1.44 fold enrichment (6-mer frequency, TF over GST control)"
same,binding signal,ELF3,"1.49 fold enrichment (6-mer frequency, TF over GST control)"
same,binding signal,CRX,"1.02 fold enrichment (6-mer frequency, TF over GST control)"
same,binding signal,ETV1,"1.33 fold enrichment (6-mer frequency, TF over GST control)"
